About 10,000 (2.8%) of roughly 360,000 compounds were called active. Not shown: some 4% with an inconclusive outcome. The call rests on the fitted dose curve; in most records, active means well fitted inhibition curve with a large enough effect; inconclusive means small, poorly fitted or top-dose-only effect; inactive means flat fitted curve, though single readings scatter. What follows is part of a selection rich in actives, with near analogues and random picks from the rest.
target: Serine/threonine-protein kinase PLK1 (Homo sapiens) (UniProt P53350); experiment: qHTS for Inhibitors of PLK1-PDB (polo-like kinase 1 - polo-box domain): Primary Screen; settings: Plk1 PBD binding of FITC phosphopeptide, fluorescence polarization; further: nearly all actives have a fitted effect of over 65% in size; on Max response, negative = inhibition: series mostly up to about 57 µM
On the % scale 0 is the no-effect control and ±100 the full control effect; potency means the concentration at half of the fitted maximal effect.

Chain of Serine/threonine-protein kinase PLK1 (Homo sapiens) (P53350 whole entry, looked up, the tested form may be a part): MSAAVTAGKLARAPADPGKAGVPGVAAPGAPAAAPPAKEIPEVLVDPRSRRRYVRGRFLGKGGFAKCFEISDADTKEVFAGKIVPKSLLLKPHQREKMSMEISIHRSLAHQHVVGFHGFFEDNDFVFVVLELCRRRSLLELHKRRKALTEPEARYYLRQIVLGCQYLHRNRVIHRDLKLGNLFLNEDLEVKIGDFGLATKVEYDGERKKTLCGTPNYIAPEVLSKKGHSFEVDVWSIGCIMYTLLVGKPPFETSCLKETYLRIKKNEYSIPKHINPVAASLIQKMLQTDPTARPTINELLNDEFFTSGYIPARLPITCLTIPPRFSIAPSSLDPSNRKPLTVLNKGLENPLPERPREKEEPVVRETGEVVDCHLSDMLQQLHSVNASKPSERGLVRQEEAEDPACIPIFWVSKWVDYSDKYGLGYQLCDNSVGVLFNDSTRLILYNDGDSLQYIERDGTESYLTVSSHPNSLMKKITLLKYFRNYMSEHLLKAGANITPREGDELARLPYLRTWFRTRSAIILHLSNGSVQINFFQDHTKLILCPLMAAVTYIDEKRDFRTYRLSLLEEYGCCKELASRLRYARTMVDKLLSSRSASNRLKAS

Max response, negative = inhibition, inactive:
c1ccc(Cc2c(-c3ccco3)nc3c4ccccc4ccn23)cc1 -8.74%
COc1cc(-c2nnc(NC(=O)CS(=O)(=O)c3ccc(Cl)cc3)o2)cc(OC)c1OC -18.2%
CCCCNC(=O)C1CCC(CNS(=O)(=O)c2ccc(NC(C)=O)cc2)CC1 (stereo unspecified) -1.34%
CC(CCc1ccccc1)NC(=O)c1ccc(Br)o1 (stereo unspecified) -7.05%
O=C(COc1ccc(Br)cc1)OCC(=O)c1ccc[nH]1 -8.67%
CCCCN(CC)CCCNC(=O)CS(=O)(=O)Cc1nc(-c2cccc(OC)c2)oc1C 0.434%
Cc1cccc(C)c1Cn1c(C)c(C(=O)NCc2cccc(Cl)c2)sc1=O -19.8%
Cc1ccccc1S(=O)(=O)NC(=O)C1(C)CCN1C(=O)Cc1ccc(Cl)cc1Cl (stereo unspecified) -14.1%
CCOC(=O)c1cc(-c2sc(NC(=O)c3ccccc3)nc2C)n(Cc2ccccc2)n1 7.73%
CC1(C)CC(=O)C=C(c2ccc(COC(=O)c3cc(F)cc(F)c3)cc2)C1=O -3.92%
CCc1nc2ccc(C(=O)N3CCC(O)(Cc4ccccc4)CC3)cn2c1N(C)C(=O)Cc1ccccc1 -2.01%
CCOC(=O)C1CCCN(C(=O)c2cc(-c3cccs3)oc2C)CC1 (stereo unspecified) -3.67%
CCc1nc2ccc(C(=O)NCCNC(C)=O)cn2c1N(CC)Cc1cccc(Br)c1 -0.869%
O=C(Nc1cccc2cccnc12)c1ccc2sc([C@H]3C[C@H](O)[C@@H](CO)O3)nc2c1 3.77%
Cc1nc(COc2cccc(Cl)c2)sc1C(=O)/C=C/N(C)C 6.79%
COc1ccccc1-n1cn[nH]c1=S -29.4%
CCOC(=O)CNc1nc(Cl)nc(Nc2ccc(OC)cc2OC)n1 0.534%
COc1ccc(C(C(=O)NC(C)(C)C)N(Cc2ccc(F)cc2)C(=O)CCC(=O)Nc2cc(C)on2)cc1 (stereo unspecified) -11.5%
COc1ccc(S(=O)(=O)N2CCOCC2)c(C)c1C -1.42%
CCOC(=O)c1c(NC(=O)C(C)Sc2c[nH]c3ccccc23)sc2c1CCC2 (stereo unspecified) -20.8%
COc1ccccc1C(=O)Nc1ccc(C)c(S(=O)(=O)N2CCCCC2)c1 -5.05%
C=CCc1ccccc1OCC(O)CN1CCN(CCO)CC1 (stereo unspecified) 1.6%
COc1ccc(OC)c(C(=O)NC2CCCc3c2cnn3-c2cc(C)cc(C)c2)c1 (stereo unspecified) -4.63%
CCCCCn1nnnc1-c1nc2cc3ccccc3cc2[nH]c1=O -6.28%
CC(=O)N1CCN(C(=O)c2cc(-c3ccc(Cl)s3)nc3ccccc23)CC1 4.68%
CC1(C(=O)NCc2ccccc2)CN(S(C)(=O)=O)CC(=O)N1CC(F)(F)F (stereo unspecified) 3.31%
COc1cccc(-c2nc3nc(C)cc(C)n3c2NC2CCCCC2)c1 -13.3%
CCc1ccc(C2C(C#N)=C(N)N(N(C)C)C3=C2C(=O)CCC3)s1 (stereo unspecified) 2.14%
N#CCSc1ccccc1NC(=O)CN1C(=O)NC(CCc2ccccc2)C1=O (stereo unspecified) 1.14%
CC1(C)Cc2ccccc2-c2[nH]c(=S)[nH]c(=O)c21 -13.9%
COCc1cccc(-c2csc(C(O)c3ccc(F)cc3)n2)c1 (stereo unspecified) -9.74%
CCCC1(C(=O)OCC)NC(c2ccc(N(C)C)cc2)C2C(=O)N(c3ccc4c(c3)OCCO4)C(=O)C21 (stereo unspecified) 0.149%
CCc1nc2c(OCc3ccc(C(=O)OC)cc3)cccn2c1N(C)C(=O)C(C)C -10.3%
O=S1(=O)CC(N2CCN(Cc3ccccc3F)CC2)CN1Cc1cn(Cc2ccccc2)nn1 (stereo unspecified) 0.233%
CC1=C(C(=O)N2CCOCC2)CC(CC(=O)NCc2cccs2)C(=O)N1CCCN1CCCC1=O (stereo unspecified) -11.8%
Cc1onc(-c2ccccc2)c1-c1nnc(COC(=O)c2ccc(N(C)C)cc2)o1 5.92%
CC(OC(=O)C1CC(=O)N(Cc2ccccc2)C1)C(=O)Nc1ccccc1[N+](=O)[O-] (stereo unspecified) -3.81%
Cc1cc(C(=O)OCC(=O)Nc2nnc(C(C)C)s2)c2ccccc2n1 -7.1%
Cc1ccc(NC(=O)O/N=C/c2cccc([N+](=O)[O-])c2)cc1 -16.5%
COc1cc(/C=C2\C(=N)N3N=C(CC(=O)N4CCOCC4)SC3=NC2=O)cc(OC)c1OC -14.2%
CNC(=O)c1ccc(CN(C)C(=O)c2cc(C3CC3)nc3c2cnn3C(C)C)cc1 -13.7%
CC1CCC(NS(=O)(=O)c2ccc3c(c2)n(C)c(=O)c(=O)n3C)CC1 (stereo unspecified) -1.85%
COC(=O)C1=CN(C)C=C(C(=O)OC)C1c1ccc(Cl)cc1Cl 2.45%
CC(C)C[C@H]1CNC(=O)C(=O)N1C[C@H]1CCCN1C[C@H](Cc1ccc(O)cc1)N1C[C@H](CC(C)C)N(CC2CCCCCC2)C(=O)C1=O -0.278%
CC1=C(C(=O)N2CCOCC2)CC(CC(=O)NCCN2CCOCC2)C(=O)N1CCC1=CCCCC1 (stereo unspecified) 1.89%

Potency, active:
CC(=O)N1Cc2ccccc2CC1C(=O)O (stereo unspecified) 2.67 µM
O=[N+]([O-])c1cc(S(=O)(=O)Nc2cccc(Cl)c2)ccc1N=Nc1c(O)[nH]c2ccccc12 84.4 µM
CCn1cc(/C=C(\NC(=O)c2ccc(C)cc2)C(=O)NCCN2CCOCC2)c2ccccc21 26.7 µM
COc1ccccc1-n1c(=S)[nH]c2c(sc(=S)n2-c2ccc(C)cc2C)c1=O 6.7 µM
CCOC(=O)c1c(N)sc(C(C)=O)c1C 21.2 µM
Cc1cc(/C=C2/C(=N)N3C(=NC2=O)SN=C3S(C)(=O)=O)c(C)n1-c1ccccc1 26.7 µM
CN(C)/C=C1/Nc2ccccc2C1=O 26.7 µM
Cc1cn(C2C=CC(CO)O2)c(=O)[nH]c1=O (stereo unspecified) 29.9 µM
Oc1c(Cl)cc(Cl)c(Cl)c1Cc1c(O)c(Cl)cc(Cl)c1Cl 21.2 µM
CNc1ccc(SC#N)cc1 23.8 µM
Cc1cc(C)nc(S/C=C/C(=O)c2ccccc2)n1 2.99 µM

Reference: PubChem BioAssay AID720504 (National Center for Advancing Translational Sciences (NCATS), 2013)
